# Screening results deposited in PubChem by National Center for Advancing Translational Sciences (NCATS).
# Sampled rows, rich in hits. Any-hit rate of the full collection: about 11%.
# NIH3T3 tox: Cytotoxic Profiling in NIH 3T3 Cell Line of Diverse Libraries Using Quantitative High-Throughput Screening | NIH 3T3 viability, CellTiter-Glo ATP luminescence, 48-72 h | Potency, µM (series often up to 96.7 µM), without a hit: at the highest dose activity change, negative = cytotoxicity, actives largely listed as inhibitors | 94,000 compounds, 4.3% hits; note: nearly all actives have a fitted effect of over 55% in size
#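 First NIH 3T3 cells are plated at 400 cells/well; next compound is pinned in; then plates incubate 48 or 72 hr at 37 °C; finally CellTiter-Glo is added and luminescence read after 10 min.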
# FLuc inh: Firefly luciferase inhibition profiling of diverse chemical library using quantitative high-throughput screening | purified P. pyralis luciferase, luminescence, biochemical | 76,000 compounds, 2.5% hits | AID 1347043, 2019 | Luciferin 4-monooxygenase (Photinus pyralis), P08659 | Potency, µM (highest dose often 115 µM), actives largely listed as inhibitors; note: nearly all actives have a fitted effect of over 65% in size
#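 Biochemical qHTS: compound (6-point titration) added to 10uM D-luciferin plus 10uM ATP in Tris acetate pH 7.5 buffer with Mg, Tween-20 and BSA, then purified enzyme at 10nM; light output imaged.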
# NPR1 antag: Natriuretic polypeptide receptor (hNpr1) antagonism - Primary qHTS; Potency, µM (titrated, usually from 46.3 µM), inactives show at the top dose activity change, negative = inhibition, hits mostly inhibitors; AID 1347048, 2019; HEK293 hNpr1 GloSensor cGMP, ANP-stimulated luminescence; 76,000 compounds, 1.6% hits; calls by dose curve; note: nearly all actives have a fitted effect of over 60% in size
# Target sequence (P16066 whole entry, looked up): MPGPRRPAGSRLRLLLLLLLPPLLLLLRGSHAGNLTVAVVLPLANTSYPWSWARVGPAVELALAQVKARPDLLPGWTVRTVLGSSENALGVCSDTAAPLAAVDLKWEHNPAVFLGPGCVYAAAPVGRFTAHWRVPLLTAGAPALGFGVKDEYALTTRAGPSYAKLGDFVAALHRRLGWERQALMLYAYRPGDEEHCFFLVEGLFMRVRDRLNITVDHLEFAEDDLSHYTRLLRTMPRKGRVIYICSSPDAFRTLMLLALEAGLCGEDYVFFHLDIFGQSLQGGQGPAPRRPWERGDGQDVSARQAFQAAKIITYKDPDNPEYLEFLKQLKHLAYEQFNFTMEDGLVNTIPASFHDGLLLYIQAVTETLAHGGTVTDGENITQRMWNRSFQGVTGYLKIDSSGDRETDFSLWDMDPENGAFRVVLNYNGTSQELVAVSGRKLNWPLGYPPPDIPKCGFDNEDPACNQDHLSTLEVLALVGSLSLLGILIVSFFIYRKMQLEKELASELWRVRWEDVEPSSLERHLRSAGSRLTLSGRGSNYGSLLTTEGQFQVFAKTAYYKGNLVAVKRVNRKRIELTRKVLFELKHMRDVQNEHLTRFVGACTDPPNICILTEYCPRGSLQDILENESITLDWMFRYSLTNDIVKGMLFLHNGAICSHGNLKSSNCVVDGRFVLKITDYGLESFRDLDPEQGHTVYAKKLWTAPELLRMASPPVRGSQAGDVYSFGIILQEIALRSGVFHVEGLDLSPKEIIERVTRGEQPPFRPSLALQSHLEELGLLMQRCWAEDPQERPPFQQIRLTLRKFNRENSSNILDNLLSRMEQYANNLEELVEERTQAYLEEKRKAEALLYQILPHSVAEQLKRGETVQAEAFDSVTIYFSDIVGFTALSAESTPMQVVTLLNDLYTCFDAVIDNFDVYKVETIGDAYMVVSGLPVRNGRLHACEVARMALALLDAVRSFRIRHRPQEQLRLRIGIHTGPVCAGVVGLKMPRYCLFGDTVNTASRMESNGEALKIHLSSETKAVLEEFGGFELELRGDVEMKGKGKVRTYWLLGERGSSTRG
#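 HEK293 cells stably expressing human Npr1 and cGMP GloSensor pGS-40F, loaded 2 h with 2% GloSensor reagent, given compound 30 min at room temperature. Luminescence read before and 20 min after 0.1 nM hNppA.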
# HEK cytotox: Cytotoxic Profiling in HEK 293 Cell Line of Diverse Libraries Using Quantitative High-Throughput Screening; HEK 293 viability, ATP luminescence (CellTiter-Glo), 48-72 h; Potency, µM (doses to about 115 µM), for inactives: at the highest dose activity change, negative = cytotoxicity, hits mostly inhibitors; 94,000 compounds, 6.6% hits; AID 1345083, 2018; note: nearly all actives have a fitted effect of over 60% in size
#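 HEK 293 cells seeded at 250 cells/well were exposed to compound for 48 or 72 hr at 37 degree Celsius. Viability taken as ATP content by CellTiter-Glo luminescence.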
# * marks the source's active call; other numbers are inactive results; i = inactive; ? = inconclusive; / = no result shown; [ ] = remark or other dose. Unless noted, calls come from the whole dose curve; as a rule, active = well fitted curve in the direction sought with a large enough effect; inconclusive = small, poorly fitted or top-dose-only effect, or another doubt; inactive = no such curve, though single readings can be large; an effect the other way counts as inactive or inconclusive. % is set by controls: 0 for no effect and ±100 for the full control effect; potency is the fitted concentration of half-maximal effect.
SMILES,NIH3T3 tox,FLuc inh,NPR1 antag,HEK cytotox
CC(C)NC(=O)OC[C@H]1C[C@@H]2CCN1C[C@@H]2c1cc(-c2ccc(F)cc2)nn1C,?,i,-2%[70.6 µM],112µM*
CCOC(=O)[C@H]1CN(C(=O)c2ccccc2)[C@]2(C)C(=O)N(CC3CC3)c3ccccc3[C@H]12,-26%[46.1 µM],/,/,?
CSc1cccc(NC(=O)NC[C@H]2C[C@@H]3CCN2C[C@@H]3CN2CCSCC2)c1,100µM*,i,1%[70.6 µM],?
CC[C@H]1CN2CC[C@H]1C[C@@H]2CN(Cc1ccc(SC)cc1)Cc1ccc(SC)cc1,10µM*,i,-14%[70.6 µM],7.1µM*
O=C(Nc1ccc2n(c1=O)C[C@H]1C[C@@H]2CN(C(=O)COc2ccccc2)C1)c1cccs1,?,i,-6%,?
COCCOCC(=O)N1CCC2(CC1)c1nccn1-c1ccccc1CN2CC(C)C,i,i,-14%,-15%
COc1ccccc1N1CCN(C[C@H]2CN3CC[C@H]2C[C@@H]3CNC(=O)Nc2cccc(C#N)c2)CC1,-28%,i,2%,-19%
C#C[C@H]1CN2CC[C@H]1C[C@@H]2COC(=O)Nc1ccc(OC(F)(F)F)cc1,40µM*,i,?,?
N#Cc1cccc(-c2ccc(=O)n3c2[C@@H]2C[C@@H](CN(C(=O)NC4CCCCC4)C2)C3)c1,?,i,7%[70.6 µM],-11%[172 µM]
COc1cc2c(cc1Oc1ccccc1)NC(=O)C21CCN(C(=O)c2ccccc2)CC1,?,i,?,?
CSc1cccc(NC(=O)NC[C@H]2C[C@@H]3CCN2C[C@@H]3CN(C)CCc2ccccn2)c1,79µM*,i,-3%,?
C#C[C@H]1CN2CC[C@H]1C[C@@H]2COC(=O)Nc1ccc(C(C)(C)C)cc1,79µM*,i,-1%[70.6 µM],?
CN1CCN(C[C@H]2CN3CC[C@H]2C[C@@H]3CNC(=O)Nc2ccccc2)CC1,?,i,4%[70.6 µM],4%[172 µM]
O=C(c1ccccc1)N1C[C@@H]2C[C@H](C1)c1ccc(-c3cncnc3)c(=O)n1C2,4%[174 µM],i,6%[70.6 µM],-6%[172 µM]
COc1ccc(S(=O)(=O)N2C[C@@H]3C[C@H](C2)c2ccc(-c4ccccc4C)c(=O)n2C3)cc1,-9%,i,-2%,-1%
Cc1nc(-c2ccco2)cc([C@H]2CN3CC[C@H]2C[C@@H]3CNC(=O)C2CCCCC2)n1,?,i,?,?
Cn1nc(-c2cccs2)cc1[C@H]1CN2CC[C@H]1C[C@@H]2COC(=O)Nc1cccc(C(F)(F)F)c1,-3%,i,1%,0%
COC1CCN(CC2CCCCCN2C(=O)Cc2cccc(F)c2)CC1 (stereo not drawn),-19%,/,/,-31%
Cc1ccccc1C(=O)N1CCC2(CC1)c1nccn1-c1ccccc1CN2CC(C)C,?,i,-26%,45µM*
Cc1nc(-c2ccc(F)cc2)cc([C@H]2CN3CC[C@H]2C[C@@H]3CNS(=O)(=O)Cc2ccccc2)n1,79µM*,i,4%,35µM*
CC(C)CN1Cc2ccccc2-n2ccnc2C12CCN(C(=O)c1cccs1)CC2,?,i,-19%,45µM*
CCN1CCCC12Cc1ccccc1CN(C(=O)Cc1ccccc1)C2 (stereo not drawn),-4%,/,/,-27%
C#C[C@H]1CN2CC[C@H]1C[C@@H]2CNCc1cccc(Cl)c1,?,i,-5%[70.6 µM],126µM*
Cn1nc(-c2ccccc2)cc1[C@H]1CN2CC[C@H]1C[C@@H]2CNS(=O)(=O)c1cccs1,?,i,-16%[70.6 µM],?
COc1ccc(CNC[C@H]2C[C@@H]3CCN2C[C@@H]3c2cc(-c3cccs3)nn2C)cc1,?,i,1%[70.6 µM],45µM*
SMILES,NIH3T3 tox,FLuc inh,NPR1 antag,HEK cytotox
CC(C)NC(=O)OC[C@H]1C[C@@H]2CCN1C[C@@H]2c1cc(-c2ccc3ccccc3c2)nn1C,28µM*,40µM*,-25%[70.6 µM],28µM*
CC(C)NC(=O)NC[C@H]1C[C@@H]2CCN1C[C@@H]2CN1CCC(Cc2ccccc2)CC1,?,i,1%[70.6 µM],50µM*
CC[C@H]1CN2CC[C@H]1C[C@@H]2CNCc1ccc(-c2ccccc2)cc1,28µM*,i,-16%[70.6 µM],25µM*
Cc1nc(-c2ccccc2Br)cc([C@H]2CN3CC[C@H]2C[C@@H]3CNC(=O)NC(C)C)n1,?,i,-1%,79µM*
COc1cc2c(cc1Oc1ccccc1)NC(=O)C21CCN(c2ncc(F)cn2)CC1,?,i,-17%[70.6 µM],89µM*
CCCNC(=O)OC[C@H]1C[C@@H]2CCN1C[C@@H]2c1cc(-c2ccc3ccccc3c2)nn1C,32µM*,i,-10%[70.6 µM],63µM*
Cc1cc(C(=O)NCc2c(C)ncc3c2CCNC3)n[nH]1,i,i,0%,-2%
CC(C)CN(Cc1cccnc1)C1CN(C(=O)COc2ccc(F)cc2)C1,32µM*,i,3%,?
COc1ccc(-c2cc([C@H]3CN4CC[C@H]3C[C@@H]4CNC(=O)C3CCCCC3)n(C)n2)cc1OC,-19%,i,-1%,?
O=S(=O)(NC[C@H]1C[C@@H]2CCN1C[C@@H]2CN1CCC(Cc2ccccc2)CC1)c1ccc(Cl)cc1,14µM*,i,-3%,7.1µM*
C#CCN1C(=O)[C@@H]2[C@H](c3ccccc31)[C@@H](C(=O)OCC)[C@@H](c1ccccc1)N2C(=O)c1ccco1,?,/,/,32µM*
CC[C@H]1CN2CC[C@H]1C[C@@H]2CNCc1cc2ccccc2o1,?,i,6%[70.6 µM],?
CCCNC(=O)OC[C@H]1C[C@@H]2CCN1C[C@@H]2c1cc(-c2ccccc2OC)nn1C,?,i,-1%[70.6 µM],?
O=C(Cc1ccccc1)N1CCCN(CCn2nc3n(c2=O)CCCC3)CC1,-9%,/,/,-7%
O=c1c(-c2cccs2)ccc2n1C[C@H]1C[C@@H]2CN(C2CCOCC2)C1,-27%[174 µM],i,-1%[70.6 µM],-19%[172 µM]
COc1ccccc1N1CCN(C[C@H]2CN3CC[C@H]2C[C@@H]3CNC(=O)Nc2cccc(SC)c2)CC1,?,i,-1%,?
Cc1ccccc1S(=O)(=O)N1[C@H]2CC[C@@H]1c1cnc(-c3ccccc3)nc1C2,?,i,?,25µM*
C=CCN(C)C(=O)[C@H]1CN2CCC1C[C@@H]2Cn1cc(-c2ccc(C(C)(C)C)cc2)nn1 (stereo partly drawn),?,?,-2%[70.6 µM],100µM*
COc1cccc(CC(=O)N2[C@H]3CC[C@@H]2c2cnc(-c4ccc(F)cc4)nc2C3)c1,?,i,5%,32µM*
O=C(c1ccccc1)N1C[C@@H]2C[C@H](C1)c1c(/C=C/c3ccc(Cl)cc3)ccc(=O)n1C2,?,i,1%[70.6 µM],89µM*
Cc1nc(-c2ccccc2Br)cc([C@H]2CN3CC[C@H]2C[C@@H]3CNC(=O)NC2CCCCC2)n1,?,i,1%,?
